Assay outcomes: PubChem BioAssay, Broad Institute
Tg IFNy HTS = T. gondii growth inhibition with IFN-gamma, primary screen, cell-based. Toxoplasma gondii growth in IFN-gamma-treated host cells; stronger effect = lower value. activity change, negative = inhibition, % (no concentration beside the values). 69,000 tested, 3.8% active. AID 1259416, 2018; in the data active = activity change below about -70%, passing the limit was not always enough;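 also: host cells are HeLa cells infected with Toxoplasma gondii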
Active calls of the source: *. This is one part of a sample in which hits are shown more often than they occur.

SMILES | Tg IFNy HTS
CS(=O)(=O)c1ccc(-c2ccccc2C(N)=O)cc1 | 3
COc1ccc2c3c(n(C)c2c1)[C@@H](CO)N(C(=O)CN(C)C)CC31CN(Cc2nccs2)C1 | -109*
O=C(Nc1ccc(Cl)cc1)Nc1ccno1 | -11
COc1cccc(-c2nc3c(s2)CN(S(=O)(=O)c2ccc(C)cc2)CC3)c1 | -54
COc1ccc(-c2[nH]ncc2CN2CCN(C)CC2)cc1 | 62
Cc1cnc(C)c(N2CC(c3ccncc3)C2)n1 | 7
CN1Cc2c(C(=O)Nc3cccc(Cl)c3)ncn2-c2ccccc2S1(=O)=O | -7
CCOC(=O)CCc1nc2ccccc2[nH]1 | -27
CCOc1ccc(S(=O)(=O)N2CCc3nc(-c4cccc(OC)c4)sc3C2)cc1 | -23
CC(C)CC(=O)N1CCCC2(CC(C(=O)Nc3ccccc3)=NO2)C1 (stereo not drawn) | 40
CCOC(=O)C1=C(N)Oc2ccc(Br)cc2[C@H]1[C@H](C#N)C(=O)OCC | -75*
CC(C)Cc1ccc(C(=O)C(C)N2CCN(c3ccc(C(F)(F)F)cn3)CC2)cc1 (stereo not drawn) | -43
COc1ccc(C(=O)N2CCN(c3ncnc4cc(C(C)(C)C)sc34)CC2)cc1OC | -85*
Cc1ccc(N2CC3(CCN(C(=O)Cc4ccc(F)cc4)C3)CC2=O)cc1 (stereo not drawn) | -113*
CSc1cccc(NC(=O)Cn2c(=O)cc(C(=O)N3CCCCC3)c3ccccc32)c1 | -11
Cc1cc(I)ccc1Nc1c(C(=O)NOCC2CC2)cc(F)c(F)c1F | -82*
Cc1nc2c(c3c1[nH]c1ccccc13)C(=O)CC(C)(C)C2 | -15
CCOc1ccc(S(=O)(=O)n2cc(F)c(=O)[nH]c2=O)cc1 | -85*
O=C(Nc1ccccc1Cl)c1nc(Nc2ccccc2)c2ccccc2n1 | -43
C=CCN1CCN(C)C(=O)C12CCN(C(=O)c1cccn1C)C2 (stereo not drawn) | 32
O=C(Nc1ccc(Cc2ccncc2)cc1)c1ccc(Cl)cc1 | -33
Cc1nc(C(C)N(C)Cc2ccc(Sc3nncn3C)o2)c(C)s1 (stereo not drawn) | 10
CCC(=O)N1CCC2(CC1)CC(CC(=O)Nc1cccnc1)c1ccccc1O2 (stereo not drawn) | -3
O=C(O)c1cc2ccccc2s1 | -71*
COc1cccc(-c2nc(Cn3ccn4nc(-c5cccs5)cc4c3=O)c(C)o2)c1OC | -97*
SMILES | Tg IFNy HTS
Cc1c(Cl)cccc1NC(=O)CN1C(=O)CCc2cc(S(=O)(=O)N3CCCCC3)ccc21 | -11
C[C@]12CC[C@@H]3c4ccc(OS(=O)(=O)O)cc4CC[C@H]3[C@@H]1CCC2=O | 1
Cc1cc(CC(C)NC(=O)c2cc(C(C)C)no2)n[nH]1 (stereo not drawn) | 0
Cc1ccc(C(=O)N2CCC3OCCCC3(COCC3CC3)C2)cn1 (stereo not drawn) | 13
Cc1ccc(N2CCCC2=O)cc1S(=O)(=O)Nc1ccc(N2CCCC2=O)cc1 | -91*
O=c1c2ccccc2nc2n1CCN(Cc1ccccc1)CC2 | 16
CCN1CCOCC12CCN(C(=O)c1cnccn1)CC2 | -11
CCOC(=O)c1cc(C)nc2c1c(=O)n(Cc1nc(-c3cccc(C)c3)oc1C)c(=O)n2C | -17
COc1ccc2c3c(n(C)c2c1)[C@H](CO)N(C(=O)Nc1ccc(F)cc1)CC31CCN(Cc2ccccn2)CC1 | -18
C[C@@H]1CN([C@@H](C)CO)C(=O)c2cccc(NC(=O)Nc3ccc(F)cc3)c2O[C@@H]1CN(C)S(=O)(=O)c1ccc(Cl)cc1 | -17
O=C(Nc1ccc(F)cc1)Nc1nc(SCc2ccc(F)cc2)ns1 | -110*
Cc1cnn(Cc2nc(-c3ccc(NC(=O)CC4CCCC4)cc3)oc2C)c1 | -15
CN(C)C1CCOC2(CCN(C(=O)c3ccccc3F)CC2)C1 (stereo not drawn) | -2
CCN(CCc1nc2ccc(F)cc2[nH]1)C(=O)CC1C(=O)NCCN1C(C)C (stereo not drawn) | 5
COc1ccc(-c2cc(C3CCN(C(C)=O)CC3)ccn2)cc1 | 74
O=C(Nc1ccncc1)c1cc([N+](=O)[O-])ccc1Cl | -82*
CCC1=NOC(CNC(=O)Cc2csc(C)n2)C1 (stereo not drawn) | -2
CC(C)=CCc1c2c(c3occ(-c4ccc(O)cc4)c(=O)c3c1O)C=CC(C)(C)O2 | -82*
Cc1ccc2[nH]c(=O)c(CN(CC3CCCO3)C(=O)c3ccc(F)cc3)cc2c1 (stereo not drawn) | -18
CC(C)CC(O)C(=O)N1CCCN(C(=O)c2ccco2)CC1 (stereo not drawn) | -1
Cc1ncsc1CCN(C)C(=O)c1ccccc1C1CCNC1 (stereo not drawn) | -6
Cc1ncc(-c2ccncc2)c(-c2ccc(CNC(=O)C3CCOC3)cc2)n1 (stereo not drawn) | -39
CC(=O)Oc1cccc(C(=O)O)c1OC(C)=O | 17
O=C(c1ccccc1)c1cc(C(=O)c2ccccc2)c(-c2ccccc2)nc1-c1ccccc1 | -89*
CN1CCOCC1c1nccc(NCc2cccnc2)n1 (stereo not drawn) | 29
SMILES | Tg IFNy HTS
COc1ccc(C(C)NC(=O)c2c3c(nn2C)CCCC3)cc1F (stereo not drawn) | -77*
CCC(=O)NCc1ccccc1-c1ccccc1CO | -39
CCN(CC)CCNC(=O)C1=C(C)C(=O)OC12CCN(S(=O)(=O)CC)CC2 | 23
COCCN1C(=O)CCC12CCCN(Cc1ccsc1)CC2 (stereo not drawn) | -6
CCNC(=O)c1ccc(N2CCN(Cc3ccc4c(c3)OCCO4)CC2)nc1 | -3
CCN1CCC2(CN(C(C)=O)CC23CCN(S(=O)(=O)C2CC2)CC3)C1=O (stereo not drawn) | -53
Cc1cccc(C(=O)NCCc2csc(-c3ccccc3)n2)c1 | 152
Cc1nn(C(=O)c2ccccc2)c2c1C(=O)CC(C)(C)C2 | -30
CN1CC2(CCN(C(=O)CCC(=O)c3ccc(F)cc3)C2)OC1=O (stereo not drawn) | 3
CCCc1cc2c(cc1NC(=O)C(C)Oc1ccc(-n3cnnn3)cc1)OCO2 (stereo not drawn) | 5
COc1cc(C(=O)Nc2ccccc2-c2nc3ccccc3s2)cc(OC)c1OC | -90*
COc1ccc(CC(=O)NCC2Cn3nncc3CO2)cc1 (stereo not drawn) | 27
Cc1ccc(S(=O)(=O)N2CCC3(CC3C(=O)NCc3ccncc3)C2)cc1F (stereo not drawn) | -10
CC(=O)c1sc(C2CCN(C(=O)CC3SC(=O)N(C)C3=O)CC2)nc1C (stereo not drawn) | -2
Cc1nc(-c2ccc(F)cc2)sc1CCNC(=O)c1ccc(Br)cc1 | -81*
CCCOC1CCCN(c2ccnc(C(=O)NCc3ccco3)c2)C1 (stereo not drawn) | 2
Cn1ccc2c(-c3cc(N)nc(N4CCOCC4)n3)ccnc21 | -17
Cc1ccc2[nH]c(=O)c(-c3nc(-c4ccc5c(c4)OCO5)no3)c(O)c2c1 | 335
O=S(=O)(c1ccc(Cl)cc1)N1CCC2(CC1)Nc1cc(F)ccc1-n1cccc12 | 20
O=C(C1CCCO1)N1CCc2c(nc(-c3ccccn3)[nH]c2=O)C1 (stereo not drawn) | 5
CS(=O)(=O)c1ccc(CC(=O)N2CCC(c3nc4ccccc4cc3N)CC2)cc1 | -25
CCN1CCC2(CC1)OC(=O)C(C)=C2C(=O)NCCCN1CCCCC1 | 50
O=C(Nc1ccc(Br)cc1F)c1nc(Nc2ccccc2)c2ccccc2n1 | 11
NC(=O)N1CCC2(CC1)CN(c1ccccn1)CCO2 | 4
CCC1(c2ccccc2)OC(c2cc(Cl)cc(Cl)c2O)Nc2ccccc21 (stereo not drawn) | -16
